Data reported in PubChem BioAssay AID1986 (Sanford-Burnham Center for Chemical Genomics, 2009).
Out of some 290,000 compounds screened, about 890 (0.31%) were called active. Rule as the data show it: active = inhibition mostly above about 52% (no sharp cut-off); inactive = mostly below about 76%. Shown is part of a subset that was picked to be rich in actives.

Assay: inhibitors of HIV fusion peptide binding, primary screen, biochemical, uHTS, fluorescence dequenching (AID 1986)
Details: cell-free peptide binding, 30 min, stronger effect = higher value
[1] = measured here: repeat confirmation average inhibition, at 18.6 µM

| Structure (SMILES) | inhibition (at 20 µM) | inhibition [1] |
| --- | --- | --- |
| CN(C(=O)c1ccc(S(=O)(=O)N(C)C)cc1)c1ccc2ccccc2c1 | -2% (inactive) | – |
| CN(C)/C=C1/C=C(C=O)OC1=O | -0.5% (inactive) | – |
| O=C(O)Cn1c2c(c3ccccc31)CCCC2 | -3.7% (inactive) | – |
| O=Cc1cn(CCC(=O)O)nc1-c1cccc(Br)c1 | 1.1% (inactive) | – |
| COc1cc(N2CCCC2)c(OC)cc1/C=C(/C#N)c1ccc(Br)cc1 | -0.2% (inactive) | – |
| CCn1c(=O)c2c(nc3n2CCCN3CCc2ccc(OC)c(OC)c2)n(C)c1=O | -0.3% (inactive) | – |
| COc1cc(OC)c(/C=N/n2c(C)nnc2C)c(OC)c1 | -1.2% (inactive) | – |
| COc1ccc(C(=O)/C(C#N)=N/Nc2cccc([N+](=O)[O-])c2)cc1 | 20.6% (inactive) | – |
| CC(C)CNC(=S)N(CCN(C)C)Cc1cc2cc3c(cc2[nH]c1=O)OCO3 | -2.4% (inactive) | – |
| COc1ccc(CN2C(=O)Cc3c2nc(N)c2c(N)nc(N4CCCCC4)c(C#N)c32)cc1 | 23.9% (inactive) | – |
| CC(C)CC1=NN2C(=N)/C(=C\c3coc4ccccc4c3=O)C(=O)N=C2S1 | 148% (inactive) | – |
| O=C1/C(=C/c2ccco2)CCc2ccccc21 | 57.7% (active) | – |
| CCCCNC(=O)CC1N=C2c3ccccc3N=C(SCC(=O)Nc3ccccc3OC)N2C1=O (centres undefined) | 1.1% (inactive) | – |
| O=C(NCc1cccs1)C1CC(=O)N(c2ccccc2)C1 (centres undefined) | -2.2% (inactive) | – |
| COC(=O)c1ccc(COc2ccc(/C=C(\C#N)c3nc4ccccc4[nH]3)cc2OC)o1 | 4.4% (inactive) | – |
| O=S(=O)(O)c1cccc(N=Nc2c(O)ccc3ccccc23)c1 | 10.9% (inactive) | – |
| CN1Cc2sc(NC(=S)NC(=O)c3ccccc3)c(C#N)c2CC1(C)C | 70.3% (active) | – |
| CCOc1cc(/C=C2/C(=N)N3C(=NC2=O)SN=C3S(C)(=O)=O)ccc1OC(=O)c1ccco1 | 44.6% (inactive) | – |
| CCn1c(C)c(C(C)=O)c(N2CCN(c3ccccn3)CC2)nc1=S | 6.8% (inactive) | – |

| Structure (SMILES) | inhibition (at 20 µM) | inhibition [1] |
| --- | --- | --- |
| CCOC(=O)c1ccc(N=C2SC(C(=O)NC)CC(=O)N2Cc2ccc(F)cc2)cc1 (centres undefined) | 0.9% (inactive) | – |
| Oc1c(Br)cc(Br)cc1/C=N/n1c(-c2ccccc2)n[nH]c1=S | 20.3% (inactive) | – |
| CCc1ccc2[nH]c3nc(SCc4nnc(-c5ccc(C)cc5)o4)nnc3c2c1 | 1.4% (inactive) | – |
| COC(=O)CCc1nc2cc(Cl)ccc2n(Cc2ccccc2)c1=O | 0% (inactive) | – |
| O=C1NC(=Nc2ccc(O)cc2)S/C1=C\C=C\c1ccco1 | 41.3% (inactive) | – |
| CN1CC2([N+](=O)[O-])CC=C(OCCO)C([N+](=O)[O-])(C1)C2 (centres undefined) | 0.4% (inactive) | – |
| COc1cc(OC)c(OC)cc1CN1CCN(C(=O)CC(C)C)CC1 | -0.6% (inactive) | – |
| Cc1cccc(NC(=O)c2ccc(NCCc3ccccc3)c([N+](=O)[O-])c2)c1 | 96.9% (active) | 58.9% |
| CCOc1ccc2nc(SCC(=O)c3ccc(C)s3)sc2c1 | 0% (inactive) | – |
| COc1ccc(C)cc1S(=O)(=O)N1CCN(c2ccccc2)CC1 | -0.9% (inactive) | – |
| CCCC1(c2ccccc2)NC(=O)N(CC(=O)Nc2cc(OC)cc(OC)c2)C1=O (centres undefined) | 0.8% (inactive) | – |
| O=C(O)c1ccc(/C=N/NC(=O)c2cc(-c3ccc4c5c(cccc35)CC4)n[nH]2)cc1 | 61.2% (inactive) | 7% |
| CCCNc1c(F)c(F)c2c(C)c3ccccc3nc2c1F | 51.8% (active) | 159% |
| COc1ccc(Br)cc1/C=c1\sc2nc(-c3ccco3)nn2c1=O | 56.1% (active) | – |
| CCCOc1cccc(C(=O)N(Cc2ccc(OC)c(OC)c2)C2CCS(=O)(=O)C2)c1 (centres undefined) | 1% (inactive) | – |
| COc1ccc(CCN2CCCn3c2nc2c3c(=O)n(CC(C)C)c(=O)n2C)cc1OC | 0.5% (inactive) | – |
| Cc1[nH]n(-c2ncc(-c3ccc(Cl)cc3)s2)c(=O)c1C(c1ccc(Cl)cc1)C(C#N)C#N (centres undefined) | 48.5% (inactive) | – |
| CN1CCN(c2cc(N3CCN(C(=O)c4ccco4)CC3)c3c4c(onc24)-c2ccccc2C3=O)CC1 | 5.9% (inactive) | – |
| CCC1(c2ccccc2)NC(=O)N(CC(=O)Nc2ccccc2N2CCCCC2)C1=O (centres undefined) | 2.6% (inactive) | – |

| Structure (SMILES) | inhibition (at 20 µM) | inhibition [1] |
| --- | --- | --- |
| CCOCCCNc1nc2c(C)cccn2c(=O)c1/C=C1\SC(=S)N(CC(C)C)C1=O | 58.9% (active) | 63.6% |
| CCc1nnc(NS(=O)(=O)c2ccc(NC(=S)NC(=O)/C=C/c3ccccc3)cc2)s1 | 60.8% (active) | – |
| O=C(/C=C/c1ccco1)c1ccc(NC(=O)C23CC4CC(CC(C4)C2)C3)cc1 | 50.7% (active) | – |
| CCCOc1ccc(-c2nn(-c3ccccc3)cc2/C=C2\SC(=S)N(C3CCS(=O)(=O)C3)C2=O)cc1 (centres undefined) | -1.7% (inactive) | – |
| CC(=O)Nc1cccc(CNCc2cccc(NC(C)=O)c2)c1 | -0.7% (inactive) | – |
| O=c1c2c3c(sc2n(CCN2CCOCC2)c(=O)n1Cc1ccco1)CCCCC3 | -0.6% (inactive) | – |
| Cc1cc(C)c(C(=O)Nc2ccc(S(=O)(=O)Nc3onc(C)c3C)cc2)c(C)c1 | 0.9% (inactive) | – |
| O=C(NCc1ccc2c(c1)OCO2)c1ccc(CSCc2ccccc2Cl)o1 | 0.4% (inactive) | – |
| CN(C)c1ccc(N=Cc2nc(-c3ccccc3)oc2O)cc1 | 84.5% (active) | 132% |
| Cc1cc(NC(=O)COC(=O)CCS(=O)(=O)c2ccc(Cl)cc2)no1 | 1.1% (inactive) | – |
| COc1ccc(NC(=O)C23CC4CC(C2)CC(n2cnc(Br)n2)(C4)C3)c(OC)c1 | -1.5% (inactive) | – |
| CC(C)c1ccc(C(=O)NCc2ccc(Cl)cc2)cc1 | -2.4% (inactive) | – |
| CCOC(=O)c1cccc(NC(=O)CCn2nc(C)c(S(=O)(=O)N3CCCCC3)c2C)c1 | -0.9% (inactive) | – |
| O=C(O)c1cc(-c2ccco2)nn1-c1ccc(Cl)cc1 | 72.4% (inactive) | 4.8% |
| COc1cc(/C=C(\C#N)C(=O)c2c(C)[nH]c3ccccc23)cc(OC)c1OC | -1.7% (inactive) | – |
| Cc1ccc(N=C2NC(=O)/C(=C/c3cn(C)c4ccccc34)S2)cc1C | 74.7% (active) | 73.2% |
| C/C(O)=C/c1nc2ccccc2[nH]c1=O | 0.1% (inactive) | – |
| Nc1nc2ccccc2[nH]1 | -0.4% (inactive) | – |
| Cc1ccc(N(CC(=O)NCc2ccccc2Cl)S(=O)(=O)c2cccs2)cc1 | 0.6% (inactive) | – |
